# From PubChem BioAssay
# In the library only some 11% were active in any assay of this set; here they are far more common.
# Tau fluor counter = Counterscreen qHTS for Inhibitors of Tau Fibril Formation, Fluorescence Polarization | tau K18 P301L Alexa594 fluorescence, heparin fibrillization | Potency, µM (titrated, usually from 57.7 µM), inactives show at the highest dose activity change, negative = decrease | 280,000 compounds, 0.93% hits; further: potency means the concentration at half of the fitted maximal effect; nearly all actives have a fitted effect of over 55% in size
#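 Human tau K18 P301L (15 uM unlabeled, 0.24 uM Alexa 594-labeled) in 100 mM sodium acetate pH 7 with 20 uM heparin, 6 hr at 37 C. ThT 30 uM added, 1 hr ambient; Alexa 594 FP and total fluorescence read at 555/632 nm.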
# FBPA coupling cs = qHTS Assay for Inhibitors of Fructose-1,6-bisphosphate Aldolase from Giardia Lamblia: Coupling assay counterscreen; activity change, negative = inhibition, % at 58.2 µM, hits read low; 290,000 compounds, 0.67% hits; coupling enzyme system counterscreen, AmpLite Red fluorescence; in the data active means activity change below about -30%
#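 Compounds tested against the coupling enzymes alone at 57.5 uM final; readout was AmpLite Red fluorescence (525/598 nm) after 20 min at RT.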
# G9a inh = qHTS Assay for Inhibitors of Histone Lysine Methyltransferase G9a; Histone-lysine N-methyltransferase EHMT2 (Homo sapiens), Q96KQ7; Potency, µM (highest dose often 102 µM), for the others: top-dose activity, negative = inhibition, actives largely listed as inhibitors; 350,000 compounds, 8.8% hits; G9a H3K9 monomethylation, AlphaScreen, 2 h; further: potency means the concentration at half of the fitted maximal effect; nearly all actives have a fitted effect of over 75% in size
# Target sequence (Q96KQ7 913-1193 limits assumed): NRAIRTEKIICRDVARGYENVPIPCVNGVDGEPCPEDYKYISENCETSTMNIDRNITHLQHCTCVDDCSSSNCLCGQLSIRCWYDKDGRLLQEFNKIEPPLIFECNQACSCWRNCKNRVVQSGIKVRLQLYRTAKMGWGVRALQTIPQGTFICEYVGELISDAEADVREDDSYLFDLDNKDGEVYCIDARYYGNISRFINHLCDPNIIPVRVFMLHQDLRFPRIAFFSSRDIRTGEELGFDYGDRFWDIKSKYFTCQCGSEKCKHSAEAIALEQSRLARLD
#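 Quantitative HTS format: methyltransferase activity on a biotin-tagged H3K9 peptide is measured by AlphaScreen, using a rabbit anti-monomethyl-H3K9 antibody with streptavidin donor and anti-IgG acceptor beads. Final levels are 20 nM enzyme, 500 nM peptide, 20 uM SAM; 2 h RT.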
# Sfp PPTase inh = qHTS Assay for Inhibitors of Bacillus subtilis Sfp phosphopantetheinyl transferase (PPTase). 4'-phosphopantetheinyl transferase ffp (Bacillus subtilis), Q9F4F7. 310,000 compounds, 3.5% hits. Biochemical Sfp PPTase activity, qHTS. Potency, µM, for the others: largest response in the series, negative = inhibition, actives largely listed as inhibitors;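 further: the enzyme is Sfp with the accession as filed and its product quenches rhodamine fluorescence; potency means the concentration at half of the fitted maximal effect; 0% = enzyme reaction without inhibitor and -100% = no enzyme wells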
#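 Reaction rates are the 30-min fluorescence difference (ex 525, em 598 nm) in wells containing 15 nM Sfp, 5 uM rhodamine-CoA and 12.5 uM BHQ-2-YbbR at pH 7.6 with 10 mM MgCl2.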
# Tau fibril FP = qHTS for Inhibitors of Tau Fibril Formation, Fluorescence Polarization; Microtubule-associated protein tau (Homo sapiens), P10636; 280,000 compounds, 0.39% hits; K18 P301L tau heparin fibrillization, Alexa594 FP, 6 h; AID 1468, 2008; Potency, µM (series often up to 57.7 µM), for the others: at the top dose activity, negative = inhibition, usual class: inhibitors; further: potency means the concentration at half of the fitted maximal effect; nearly all actives have a fitted effect of over 55% in size
# Target sequence (P10636 561-689 P618L limits assumed): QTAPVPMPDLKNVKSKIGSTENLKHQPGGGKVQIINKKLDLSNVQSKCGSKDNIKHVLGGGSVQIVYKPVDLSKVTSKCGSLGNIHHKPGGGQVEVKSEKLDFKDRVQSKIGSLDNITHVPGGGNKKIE
#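 Human tau K18 […] P301L fragment, 15 uM unlabeled plus 0.24 uM Alexa 594-labeled tau (final), with compound and 20 uM heparin in 100 mM sodium acetate pH 7; 6 hr at 37 C, then Alexa 594 FP read.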
# Tau ThT inhib = qHTS for Inhibitors of Tau Fibril Formation, Thioflavin T Binding; 270,000 compounds, 2.1% hits; Microtubule-associated protein tau (Homo sapiens), P10636; Potency, µM (top dose mostly 57.4 µM), without a hit: top-dose activity, negative = inhibition, actives largely listed as inhibitors; recombinant tau K18 P301L (four-repeat tau fragment), heparin-induced fibrillization, ThT fluorescence; AID 1460, 2008; further: potency means the concentration at half of the fitted maximal effect; nearly all actives have a fitted effect of over 55% in size
#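 Tau K18 P301L fragment (15 uM unlabeled plus 0.24 uM Alexa 594-labeled) in 100 mM sodium acetate pH 7 with compound, fibrillization induced by 20 uM heparin for 6 hr at 37 C. Thioflavin T (30 uM) added, fluorescence read after 1 hr (ex 450, em 510 nm).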
# Active calls of the source: *; ? = inconclusive; · = not tested or not shown; [ ] = remark or other dose. Unless noted, the call rests on the fitted dose curve; in most records, active means well fitted curve in the direction sought with a large enough effect; inconclusive means small, poorly fitted or top-dose-only effect, or another doubt; inactive means no such curve, though single readings can be large; an effect the other way counts as inactive or inconclusive. Unless noted, on the % scale 0 is the no-effect control and ±100 the full control effect.
SMILES,Tau fluor counter,FBPA coupling cs,G9a inh,Sfp PPTase inh,Tau fibril FP,Tau ThT inhib
COc1ccc(CNC(=O)CCCc2cn(C)c3ccccc23)c(OC)c1,-12%,·,-26%[59 µM],·,14%,-3%
Cc1nnc(SCC(=O)NCc2ccc3c(c2)OCO3)[nH]c1=O,2%,-1,50µM*,?,-3%,-9%
CCOc1ccc(C2C(C#N)=C(N)SC(N)=C2C#N)c(OCC)c1,?,-37*,14µM*,16µM*,?,?
CCCCN(CC)CCCNC(=O)c1sc2nc(C)cc(C)c2c1-n1cccc1,-21%,·,-23%[59 µM],·,8%,-17%
COc1ccc(Nc2ncnc3c2cnn3C)c(OC)c1,1%,·,0%[59 µM],·,17%,-3%
COc1cc(NC(=O)CN2C(=O)C(c3ccc(C)cc3)=NC23CCCCC3)cc(OC)c1,?,·,-7%[59 µM],·,-20%,-2%
COc1ccccc1/C=C(/C(=O)OCC(=O)Nc1ccccc1C)c1ccccc1,-7%,8,?,-20%,-7%,1%
COc1ccc(-c2nc(N=Nc3ccc(O)cc3)n[nH]2)cc1,-20%,-5,2%[59 µM],6%,1%,2.8µM*
CN(C(=O)Nc1ccc(Cl)c(Cl)c1)c1ccccc1C(=O)O,-19%,-5,56µM*,-25%,-13%,2%
Cc1ccc(S(=O)(=O)CCC(=O)NC2CCCC2)cc1,·,·,11%,11%,·,·
COc1ccc(Nc2ccc(S(=O)(=O)N3CCCCC3)cc2[N+](=O)[O-])cc1Cl,3%,-7,7.1µM*,8%,12%,0%
CCOc1ccc(NC(=S)NNC(=S)Nc2cccc(C(F)(F)F)c2)cc1,28µM*[quencher],-3,·,35µM*,?,32µM*
O=C(c1ccccc1F)N1CCN(C2CCC(c3ccccc3)CC2)CC1 (centres undefined),-3%,4,32µM*,-22%,2%,-11%
C/C(=N/NS(=O)(=O)c1cccc([N+](=O)[O-])c1)c1ccncc1,·,·,35µM*,-17%,·,·
CC(C)c1c(O)ccc2c1CCC1[C@@](C)(CO)CCC[C@@]21C (some centres undefined),?,4,-2%[2.33 µM],-11%,4%,?
Cc1[nH]n(-c2ccccc2)c(=O)c1N=Nc1ccc(F)cc1,·,1,4.5µM*,6%,·,·
N#C/C(=C/c1ccccc1[N+](=O)[O-])c1nc(C2CC2)cs1,?,3,?,1%,7%,?
CCOC(=O)c1cnc(SCC(=O)Nc2cc(OC)ccc2OC)nc1N,-16%,-2,-28%[59 µM],-1%,-8%,-17%
Cc1cc(NC(=O)c2cc(-c3ccccc3C)nc3ccccc23)no1,-12%,-2,11%[59 µM],1%,6%,-6%
COc1ccc(CCNCC(=O)Nc2ccc(OC(F)(F)F)cc2)cc1OC,·,2,32µM*,-11%,·,·
Nc1nc(-c2ccc(Cl)c(Cl)c2)c(-c2ccncc2)s1,-12%,6,·,22µM*,-1%,-17%
Cc1cc(OCC(=O)NCC2(N3CCOCC3)CCCCC2)ccc1Cl,-9%,·,1%[59 µM],·,-4%,-7%
Cc1ccc(/C(O)=C2\C(=O)C(=O)N(C)C2c2cccc([N+](=O)[O-])c2)cc1 (centres undefined),·,6,79µM*,-10%,·,·
COc1cc(NC(=O)NC(C)(C(F)(F)F)C(F)(F)F)cc(OC)c1OC,-16%,-11,50µM*,7%,7%,-10%
C/C(=N\NC(=O)c1ccccc1O)C1C(=O)c2ccccc2C1=O,?,2,17%[12.7 µM],15%,12%,5µM*
SMILES,Tau fluor counter,FBPA coupling cs,G9a inh,Sfp PPTase inh,Tau fibril FP,Tau ThT inhib
CCc1ccc(Nc2nnc(SCC(=O)Nc3sccc3C(N)=O)s2)cc1,?,-7,11µM*,-15%,?,?
COC(=O)c1ccncc1N,-1%,3,7%,20%,-4%,-1%
COC(=O)c1ccc(/C=C(\C#N)c2ccccn2)cc1,-19%,0,-24%,15%,5%,?
COC(=O)c1ccc(COC(=O)C(CCSC)NC(=O)COc2ccccc2)cc1 (centres undefined),·,·,18%,12%,·,·
O=C(CSc1nnc(SCc2cccc3ccccc23)s1)N/N=C/c1c[nH]c2ccccc12,3.5µM*[quencher],-6,?,4%,14%,-15%
Cc1cc(-c2n[nH]c(=S)n2-c2ccc(F)cc2)nn1C,3%,1,?,-16%,0%,-1%
CCOc1cc(C(=S)N2CCCC2)ccc1O,·,6,·,35µM*,·,·
Fc1ccc(Nc2cccc3nccnc23)cc1,-16%,-3,?,5%,8%,?
O=C(O)CCN1C(=O)/C(=C\c2cccc(Oc3ccccc3)c2)SC1=S,·,13,50µM*,-8%,·,·
COCC(C)NC(=O)NC1(C(F)(F)F)Oc2ccc(Cl)cc2O1 (centres undefined),-11%,2,35µM*,-28%,-15%,-12%
Cc1ccc(-c2nnn(CC(=O)N(Cc3ccco3)C(C(=O)NC(C)(C)C)c3ccc(C)o3)n2)o1 (centres undefined),-11%,-2,-6%,-1%,4%,-14%
CCN1CCc2c(sc(-n3cccc3)c2C(C)NC(=O)Nc2ccc(C(=O)OC)cc2)C1 (centres undefined),?,·,?,·,?,-3%
Cc1ccc(NC(=O)Cn2cc(S(=O)(=O)N3CCN(c4ccccc4F)CC3)c3ccccc3c2=O)cc1F,-29%,·,-21%[59 µM],·,14µM*,-4%
Cc1ccc(C)c(NC(=O)CN(C)C(=O)c2cccc(N3C(=O)CCC3=O)c2)c1,·,·,40µM*,·,·,·
CC(=O)c1ccc(N2CCc3ccccc3C2)c([N+](=O)[O-])c1,-22%,5,·,28µM*,2%,?
COc1cccc(Cn2c(=O)c(-c3cccs3)nc3cnc(N4CCNCC4)nc32)c1,·,-4,12%[0.501 µM],18µM*,·,·
CCOC(=O)N1CCc2c(sc3c2C(=O)NC(c2ccc(C(=O)OC)cc2)N3)C1 (centres undefined),-11%,·,10%[59 µM],·,-2%,?
NC(=O)COC(=O)c1cccc2c1-c1ccccc1C2=O,-5%,0,-33%,14%,-9%,-6%
Cc1cc(NC(=O)C2=C(O)c3ccccc3S(=O)(=O)N2C)no1,-7%,5,16%[21.5 µM],-11%,-3%,-8%
COc1ccc(S(=O)(=O)N2CCCC2C(=O)Nc2nnc(-c3cccnc3)s2)cc1 (centres undefined),-7%,9,3.5µM*,-7%,-8%,-17%
COc1ccc(S(=O)(=O)NCc2nc(-c3ccccc3)no2)cc1,-18%,·,-39%[59 µM],·,?,2%
COc1cccc(N2CCN(C(=O)C3CCN(S(=O)(=O)c4cccc5nonc45)CC3)CC2)c1,-7%,·,0%[59 µM],·,15%,3%
O=C(C1CC1)N1CCc2cc(Br)cc(S(=O)(=O)NCCCN3CCCC3)c21,1%,1,50µM*,5%,3%,-10%
